From PubChem BioAssay (NCATS)
Records with an inconclusive call do not appear. Values without a mark were called inactive. The source made the active and inactive calls. The call rests on the fitted dose curve; in most records, active means well fitted inhibition curve with a large enough effect in the repeat runs; inconclusive means weak or mixed curves; inactive means no such curve, though single readings can be large or run the other way.

Each molecule was assayed against Cytochrome P450 2C9 (Homo sapiens) (UniProt P11712) (assay: Cytochrome P450 family 2 subfamily C member 9 (CYP2C9) small molecule antagonists: luciferase biochemical (cell-free) qHTS assay (AID 1645842; further: nearly all actives have a fitted effect of over 55% in size)). Settings: P450-Glo CYP2C9 enzyme assay, luciferin luminescence; series mostly up to 57.4 µM; activity change, negative = inhibition: at the top concentration.
In short: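 P450-Glo CYP2C9 system: proluciferin substrate with enzyme in mix containing 0.4% BSA, 10 min at room temperature, then NADPH regeneration solution added and incubated 1 h at 37C. Detection reagent stopped reaction; luminescence read after 20 min as RLU.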
On the % scale 0 is the no-effect control and ±100 the full control effect; potency means the concentration at half of the fitted maximal effect.

Sequence of Cytochrome P450 2C9 (Homo sapiens) (P11712 whole entry, looked up): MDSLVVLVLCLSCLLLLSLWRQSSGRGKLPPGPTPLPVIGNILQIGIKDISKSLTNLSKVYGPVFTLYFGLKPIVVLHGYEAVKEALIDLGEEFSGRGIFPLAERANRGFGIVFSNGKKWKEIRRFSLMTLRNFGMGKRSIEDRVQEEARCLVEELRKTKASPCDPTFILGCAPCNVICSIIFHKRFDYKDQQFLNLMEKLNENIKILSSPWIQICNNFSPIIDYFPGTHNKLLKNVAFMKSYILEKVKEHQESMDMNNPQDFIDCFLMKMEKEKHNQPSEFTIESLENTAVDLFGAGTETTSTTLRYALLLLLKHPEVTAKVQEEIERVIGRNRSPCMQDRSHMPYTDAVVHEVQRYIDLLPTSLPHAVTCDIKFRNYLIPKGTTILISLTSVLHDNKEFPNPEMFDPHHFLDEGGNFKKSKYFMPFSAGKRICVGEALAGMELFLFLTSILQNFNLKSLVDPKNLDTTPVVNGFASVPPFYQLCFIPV

Structure (SMILES)	activity change, negative = inhibition	Potency
O=C1CC[C@H](C(=O)N2CCCCC2)N1	0.791%	–
CCCC(CCC)(C(=O)OCC)C(=O)OCC	-5.04%	–
Cc1ccc2c(Cl)cc(Cl)c(O)c2n1	0.716%	–
N#Cc1cc(NC(=O)C(=O)O)c(Cl)c(NC(=O)C(=O)O)c1	11.6%	–
O=C(CCCl)NCc1ccccc1	13.9%	–
C=CCOc1cc(Cl)ccc1C(=O)NCCN(CC)CC	-11.4%	–
COc1cc(C=O)ccc1O	17.7%	–
CCN1CCN(C(=O)N[C@@H](C(=O)N[C@@H]2C(=O)N3[C@@H]2SC(C)(C)[C@H]3C(=O)O)c2ccccc2)C(=O)C1=O	-2.18%	–
Fc1ccc(C(c2ccc(F)cc2)N2CCNCC2)cc1	-2.07%	–
CCOc1ncc(F)c(=O)[nH]1	14.4%	–
CC(COc1ccccc1)NN (configuration not stated)	–	23.9 µM (active)
CC(C)=CCC/C(C)=C/CC/C(C)=C/CCC(=O)OC/C=C(\C)CCC=C(C)C	1.11%	–
CCCCC(O)/C=C(C)/C=C/C=C/C(=O)N1CCCC1=O (configuration not stated)	-14.9%	–
CCCCCC[C@@H](CCC)C(=O)O	-5.76%	–
CCO[C@H](Cc1ccc(OCCc2ccc(OS(C)(=O)=O)cc2)cc1)C(=O)O	8.8%	–
NC(=O)NS(=O)(=O)c1ccc(Cl)cc1	15.3%	–
Nc1ccc(C(=O)OCC(O)CO)cc1 (configuration not stated)	-8.29%	–
CCOC(=O)C(O)c1ccccc1 (configuration not stated)	12%	–
CC(=O)c1ccc(O)c(C(N)=O)c1	9.79%	–

Structure (SMILES)	activity change, negative = inhibition	Potency
Nc1nc(=O)n([C@@H]2O[C@H](CO)[C@@H](O)[C@@H]2F)cc1I	11.2%	–
C1=CC2C3C=CC(C3)C2C1 (configuration not stated)	2.12% [at 115 µM]	–
Cc1cc(O)c(C)c(C)c1O	-4.68%	–
CCCCOC(=O)CCCCCCCCC(=O)OCCCC	–	19 µM (active)
CC(C)C(=O)Nc1cccc(C(F)(F)F)c1	4.62%	–
CN=C(N)NC(=O)Nc1c(C)cccc1C	10.8%	–
O=C1NC(c2ccccc2)(c2ccccc2)C(=O)N1COP(=O)(O)O	12%	–
CC1(C)S[C@@H]2[C@H](NC(=O)C(c3ccccc3)S(=O)(=O)O)C(=O)N2[C@H]1C(=O)O (some centres not stated)	6.7%	–
CCC1(c2cnc[nH]2)Cc2ccccc2C1	–	0.871 µM (active)
CCN(CC)CC(=O)Oc1ccc(NC(C)=O)cc1	13.1%	–
O=C(C1CCCCC1)N1CC(=O)N2CCCc3ccccc3C2C1 (configuration not stated)	–	6.17 µM (active)
CC(=O)O[C@@H]1CC2C3CCc4cc(OC(=O)c5ccccc5)ccc4C3CCC2(C)[C@H]1OC(C)=O (some centres not stated)	1.5%	–
Cc1ccccc1C(=O)N1CC/C(=N\OS(=O)(=O)O)c2ccc(Cl)cc21	–	8.71 µM (active)
CCOc1ccccc1OCC1CNCCO1 (configuration not stated)	4.01%	–
CO/N=C(/C(=O)N[C@@H]1C(=O)N2C(C(=O)OCOC(=O)C(C)(C)C)=C(C)CS[C@H]12)c1csc(N)n1	–	17.4 µM (active)
CCOc1c(N2CCOCC2)cnn(C)c1=O	5.4%	–
C=C(C)C(=O)OCC(O)CO (configuration not stated)	2.95%	–
C[C@H]1C[C@H](O)c2ccsc2S1(=O)=O	22.7%	–
